Compounds with a hit are over-represented: about 10% of the library has one in this group of screens.
Gal4-VP16 FLuc: Gal4-VP16 reporter inhibition counter-screen; Drosophila S2 Gal4-VP16 UAS-luciferase, luminescence, 20 h; Potency, µM (titrated, usually from 53.6 µM), inactives show at the highest dose activity, negative = inhibition, hits mostly inhibitors; 310,000 tested, 3.5% active; AID 2546;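 also: Gal4-VP16 expression switched on by copper sulfate through the metallothionein promoter; % is scaled to controls: 0 for no effect and ±100 for the full control effect; nearly all actives have a fitted effect of over 50% in size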
KB-V1 cytotox: kills drug-selected multidrug resistant KB-V1 cells. KB-V1 MDR cells viability, CellTiter-Glo, 72 h. Potency, µM (titrated, usually from 46.1 µM), usual class: cytotoxic. 400,000 tested, 3.4% active; also: % is scaled to controls: 0 for no effect and ±100 for the full control effect; nearly all actives have a fitted effect of over 60% in size
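In this primary screen, KB-V1 cells overexpressing P-gp are incubated with library compounds (lowest to highest concentration) for 72 h at 37 degrees C before a luminescent ATP viability read.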
SW480 rereplic: DNA re-replication induction in SW480 cells; 340,000 tested, 1.8% active; SW480 DNA re-replication, Hoechst DNA content imaging, 48 h; AID 624297; Potency, µM (doses to about 46.1 µM), for inactives: at the highest dose re-replication activation, usual class: activators; also: % of control where 0% means no effect; nearly all actives have a fitted effect of over 55% in size
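Readout is total intensity of Hoechst-stained nuclei, excited at 405 nm and collected at 500-530 nm. Compound treatment lasted 48 hr at 37 C in 5% CO2 before staining.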
KB-3-1 tox: kills parental KB-3-1 adenocarcinoma cells. KB-3-1 viability, CellTiter-Glo ATP luminescence, 72 h. AID 1347075. Potency, µM (doses to about 46.1 µM), usual class: cytotoxic. 400,000 tested, 1.4% active; also: % is scaled to controls: 0 for no effect and ±100 for the full control effect; nearly all actives have a fitted effect of over 60% in size
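Parental KB-3-1 adenocarcinoma cells in phenol-red-free DMEM with 10% FBS were pin-treated with compounds at several concentrations, incubated 72 h at 37 °C, and viability read by CellTiter-Glo luminescence; concentration-effect curves were fitted after normalization.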
MCF10A rereplic: DNA re-replication induction in MCF 10a cells | MCF 10A DNA re-replication, Hoechst nuclear intensity, 48 h | Potency, µM (titrated, usually from 46.1 µM), for inactives: at the top dose activity, positive = re-replication, usual class: activators | 350,000 tested, 2.9% active; also: % of control where 0% means no effect; nearly all actives have a fitted effect of over 50% in size
RORg inh: blocks mouse ROR gamma transcriptional activity | P51450 | Drosophila S2 Gal4-RORgamma UAS-luciferase reporter, 20 h | Potency, µM (titrated, usually from 53.6 µM), without a hit: top-dose activity change, negative = inhibition, hits mostly inhibitors | 310,000 tested, 5.4% active | AID 2551; also: % is scaled to controls: 0 for no effect and ±100 for the full control effect; nearly all actives have a fitted effect of over 60% in size
Target sequence (P51450 whole entry, looked up, the tested form may be a part): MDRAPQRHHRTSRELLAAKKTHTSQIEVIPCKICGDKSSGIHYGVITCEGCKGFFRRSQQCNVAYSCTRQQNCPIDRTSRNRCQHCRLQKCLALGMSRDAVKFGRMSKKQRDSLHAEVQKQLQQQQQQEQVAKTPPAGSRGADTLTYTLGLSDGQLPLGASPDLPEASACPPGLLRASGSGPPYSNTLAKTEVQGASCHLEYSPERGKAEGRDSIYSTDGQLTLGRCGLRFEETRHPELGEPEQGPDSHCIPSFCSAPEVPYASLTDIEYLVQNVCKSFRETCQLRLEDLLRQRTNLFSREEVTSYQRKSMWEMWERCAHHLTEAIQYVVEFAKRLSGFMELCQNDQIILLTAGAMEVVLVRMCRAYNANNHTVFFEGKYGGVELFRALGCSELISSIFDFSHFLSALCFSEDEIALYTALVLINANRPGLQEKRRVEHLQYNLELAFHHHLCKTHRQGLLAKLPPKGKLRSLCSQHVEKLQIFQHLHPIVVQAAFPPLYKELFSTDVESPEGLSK
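A Gal4/UAS one-hybrid system in insect cells: metallothionein-promoter Gal4–ROR gamma fusion plus Photinus luciferase reporter. Copper sulfate 700 uM final, 20 hr ambient incubation, luminescent detection after 10 min with reagent.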
Numbers without * were called inactive; i = inactive; ? = inconclusive; / = no result given; [ ] = dose if it differs, or a comment. Calls follow the shape of the dose curve; as a rule, active = well fitted curve in the direction sought with a large enough effect; inconclusive = small, poorly fitted or top-dose-only effect, or another doubt; inactive = no such curve, though single readings can be large; an effect the other way counts as inactive or inconclusive. Potency is read from the fitted curve at half-maximal effect.

SMILES | Gal4-VP16 FLuc | KB-V1 cytotox | SW480 rereplic | KB-3-1 tox | MCF10A rereplic | RORg inh
CCOc1ccccc1NC(=O)CN1C(=O)CC(c2ccc(OC)c(OC)c2)Sc2ccccc21 (configuration not stated) | / | 18.4µM* | / | ? | / | /
CCc1c(C)c2ccccc2[nH]c1=O | / | 2.31µM* | / | 4.11µM* | / | /
ONCc1ccccc1 | -0.5% | / | / | / | / | -3.4%
CCOC(=O)CC(C(=O)OCC)C1CCCCC1=O (configuration not stated) | -5.9% | / | / | / | / | -10.7%
CC1(C(=O)NS(=O)(=O)c2cccc(OC(F)F)c2)CCN1C(=O)C1CCCCC1 (configuration not stated) | / | i | / | i | / | /
Cc1ccc(C(=O)Nc2ncc(Cc3ccc(SC(F)F)cc3)s2)cc1 | ? | 1.03µM* | 0.731µM* | ? | ? | 12.6µM*
CCNc1c(C(=O)O)ccc2c1C(=O)c1ccccc1C2=O | 12.6µM* | i | -3.3% | i | -9.0% | ?
C[C@]12C[C@@](C)(C=C1/C=C/c1ccccc1)C(=O)C[C@H]2c1ccccc1 | 1.2% | / | / | / | / | 21.2%
CC(C)(C)c1ccc(C(=O)c2c[nH]c(C(=O)NCC3CCCO3)c2)cc1 (configuration not stated) | 12.6µM* | i | -3.9% | i | 7.1% | ?
O=C(c1cc(-n2cnnc2)ccc1Cl)N1CCN(c2nc(-c3ccccc3)cs2)CC1 | -6.5% | i | 23.1% | 20.6µM* | -3.0% | ?
Cc1cc(Nc2ccc(O)cc2)n2c(nc3ccccc32)c1C#N | 19.7% | i | -19.6%[1.84 µM] | i | -24.1% | 2.4%
CSc1nc(C)cc(OCC(=O)N/N=C/c2ccccc2O)n1 | 0.708µM* | i | ? | 5.8µM* | 5.17µM* | 0.891µM*
C/C(=N\Nc1nc(-c2ccccc2O)nc2ccccc12)c1ccccc1 | ? | i | 15.1% | i | 16.3% | 4.47µM*
CCN(CC(=O)Nc1ccc(OC)c(OC)c1)S(=O)(=O)c1ccc(C)cc1 | -7.9%[0.365 µM] | 13µM* | -5.2% | i | 0.8% | 1.1%
COc1ccc(Cl)cc1N=C1NC(=O)CC(C(=O)Nc2ccccc2C(F)(F)F)S1 (configuration not stated) | / | ? | / | i | / | /
Oc1ccc(Br)cc1/C=N/Nc1ncc(-c2ccccc2)cn1 | -13.8% | ? | ? | ? | ? | 11.2µM*
N#Cc1cc2c(=O)n3ccccc3nc2n(-c2nnc(SCc3ccccc3Cl)s2)c1=O | / | i | / | i | / | /
CCc1ccc(/C=C/C(=O)c2cc(Br)ccc(=O)c2O)cc1 | ? | 10.3µM* | ? | ? | ? | ?
CCOC(=O)c1cccc(Nc2ncnc3ccccc23)c1 | 14.5% | 11.6µM* | -2.9% | i | -1.0% | ?
CCCNC(=O)C1(C)CCN(C(=O)c2oc3ccccc3c2C)C1 (configuration not stated) | / | ? | / | i | / | /
Cn1c(=O)c2sccc2n2c(CCCC(=O)NCc3ccccc3)nnc12 | / | i | / | i | / | /
COc1ccc(C)cc1NC(=O)CSc1nc2scc(C)c2c(=O)[nH]1 | -2.9% | i | ? | i | 18.4µM* | 41.2%
COc1ccc(Cl)cc1C(=O)NNC(=S)NC(=O)c1cc(-c2ccccc2)nc2ccccc12 | ? | ? | ? | ? | 18.3% | 14.0%
Cc1ccc2nc3nc4ccc[nH]c4cc3c2c1 | 1.8%[10 µM] | / | / | / | / | ?
CC1CC(NC(=O)c2c(O)nc3sccn3c2=O)CC(C)(C)C1 (configuration not stated) | / | 18.4µM* | ? | i | -2.9% | /
SMILES | Gal4-VP16 FLuc | KB-V1 cytotox | SW480 rereplic | KB-3-1 tox | MCF10A rereplic | RORg inh
Cc1ccccc1NC(=S)NC(=O)C1CCCCC1 | ? | i | ? | i | 9.5% | 3.98µM*
CCCNC(=O)OC[C@H]1O[C@@H](CCO/N=C\[C@@H](NS(=O)(=O)c2ccc(C)cc2)[C@H](C)/C=C\CC(=O)OC)C=C[C@@H]1Oc1ccc(OC)cc1 | 4.1%[10 µM] | / | / | / | / | -3.2%[10 µM]
CC(c1ccccc1)n1cnc2ccccc21 (configuration not stated) | -12.0% | i | 0.4% | i | 3.9% | 12.6µM*
COc1cccc(Nc2nc(C(N)c3ccccc3)cs2)n1 (configuration not stated) | / | i | / | i | / | /
COC(=O)c1scc(-c2ccc(C)cc2)c1S(=O)(=O)Nc1ccc(OC(F)(F)F)cc1 | / | i | / | i | / | /
O=C(Cc1ccccc1)Nc1nnc(-c2ccccc2)o1 | 3.55µM* | i | -6.1% | i | -1.1% | 1.12µM*
Cc1ccccc1CNC(=O)CN1C(=O)CCCc2ccccc21 | / | i | / | i | / | /
O=C(Nc1cccc(Cl)c1Cl)c1cc2nc(-c3ccc4c(c3)OCO4)cc(C(F)(F)F)n2n1 | / | i | / | ? | / | /
O=C(c1cccs1)N(Cc1cccc(Cl)c1)C1CCS(=O)(=O)C1 (configuration not stated) | 18.9% | 14.6µM* | -1.2% | i | -1.3% | 33.4%
Cc1ccc(NC(=O)/C(Cl)=C/c2ccccc2)cc1C | ? | ? | 7.1% | i | 8.7% | 10µM*
CC(C)(C)c1ccc(-n2nc(C#N)c(Cl)cc2=O)cc1 | 7.08µM* | ? | 4.11µM* | ? | 2.91µM* | 7.08µM*
Cc1ccccc1S(=O)(=O)NC(=O)C1(C)CCN1C(=O)C1(c2ccccc2)CC1 (configuration not stated) | / | i | / | i | / | /
COC(=O)c1sccc1N/N=C/c1cccc(OC)c1O | 15.8µM* | ? | -2.0% | i | ? | ?
COc1ccc(C)cc1NC(=O)c1ccccc1NS(=O)(=O)c1ccc(Cl)s1 | ? | 3.26µM* | -19.9% | 5.17µM* | 20.6µM* | -81.6%
COc1ccc(NC(=O)CSc2nnc(-c3ccccc3C)n2C)cc1 | / | 14.6µM* | -2.4% | i | 7.9% | -26.2%[0.365 µM]
CN(C)CCNC(=O)c1ccc(Cl)s1 | -2.7%[0.365 µM] | i | 0.4% | i | 15.5% | -4.4%
CN(Cc1ccccc1)CC1C2CCC(C2)C1O (configuration not stated) | / | i | -1.3% | i | 1.0% | /
CC(C)COc1ccc(C(=O)N2CCC(c3nc4ccccc4s3)CC2)cc1 | / | i | / | i | / | /
COc1cc(CNn2nnnc2N)cc(Br)c1OCc1c(Cl)cccc1Cl | -0.7% | 20.6µM* | 1.6% | ? | 4.7% | -7.2%
CCN(CC)C(=O)CSc1nc(N)c(C#N)c(-c2cccs2)c1C#N | -14.3% | ? | 7.8% | i | 18.2% | -14.5%
CCCN(C)C[C@H]1OCc2cnnn2CCCC(=O)N([C@H](C)CO)C[C@@H]1C | / | i | / | i | / | /
CCCNC(=O)Nc1ccc2c(c1)N(C)C(=O)c1ccccc1S2 | 1.9% | 20.6µM* | 6.0% | ? | 10.7% | -2.8%
Cc1ccc(NC(=O)CN(C)S(=O)(=O)c2cccs2)cc1C | 7.94µM* | ? | -1.0% | ? | -11.9% | ?
Cc1ccc(C)c(NC(=O)NCc2ccccn2)c1 | -20.9% | ? | 2.2% | i | -2.1% | 20.1%

Bioassay records deposited in PubChem BioAssay by National Center for Advancing Translational Sciences (NCATS).
